# According to PubChem BioAssay (NCI):
# About 83,000 compounds went through this panel and 20% of them were active in at least one assay; those are over-represented in the sample as a whole.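 The test compound was applied at a single concentration to cells in 96-well plates for 48 hours, and percent growth was recorded.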 Values without a mark were called inactive. Active and inactive are the calls of the source. Rule for the calls: active = growth percent below 10; inactive = the rest.
# Test system: HL-60(TB) leukemia
# Experiment: NCI-60 one-dose screen, 48 h (100 = growth as untreated, 0 = no growth, -100 = all killed)
# Conditions: 10 µM unless noted
row,SMILES,growth
1,O=C(NCc1cn(Cc2cccc(Oc3ccccc3)c2)nn1)c1cccnc1NCc1ccc(Cl)cc1,3.88% (active)
2,CCOc1cc(/C=C/C(=O)C(C(=O)/C=C/c2ccc(OC(=O)CNc3nnc(C)s3)c(OCC)c2)C(=O)CNc2nnc(C)s2)ccc1OC(=O)CNc1nnc(C)s1,-46.4% (active)
3,Cn1c2ccccc2c2c3c(c4c5cccnc5[nH]c4c21)C(=O)N(O)C3=O,17.2%
4,COc1ccc2[nH]c(C(=O)OCc3ccc4c(Cl)cc(Cl)c(O)c4n3)cc2c1,-30.4% (active)
